Compounds with a hit are over-represented: about 6.2% of the library has one in this group of screens.
ATXN2 expr inh: reduces ATXN2 reporter expression in HEK-293 cells | 360,000 tested, 0.72% active | AID 1745845 | Potency, µM (highest dose often 57 µM), for inactives: at the top dose activity change, negative = inhibition, most hits filed as inhibitors | HEK-293 ATXN2-luciferase reporter, luminescence, 24 h; also: % is scaled to controls: 0 for no effect and ±100 for the full control effect; nearly all actives have a fitted effect of over 55% in size
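qHTS (up to 57 uM final) was run with 24 h compound exposure of reporter cells at 37 °C. Each well was multiplexed: SteadyGlo luminescence measured ATXN2-luciferase expression after a fluorogenic Gly-Phe-AFC viability readout (25 uM final).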
HT1080NT lethal: kills 2HG-producing HT-1080-NT fibrosarcoma cells; 360,000 tested, 1.6% active; Potency, µM (series often up to 46.1 µM), inactives show at the top dose activity, negative = less viability, actives largely listed as cytotoxic; HT-1080-NT fibrosarcoma viability, CellTiter-Glo ATP luminescence, 48 h;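 also: NT is the 2HG producing partner of a matched IDH1 knockdown line; 0% = DMSO-treated cells and -100% = media-only wells without cells; nearly all actives have a fitted effect of over 55% in size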
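A 48-hour cytotoxicity screen used HT-1080-NT cells plated 2 hours before compound delivery. ATP-based CellTiter-Glo luminescence measured viability, normalized to DMSO and no-cell controls.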
KB-V1 MDR tox: kills drug-selected multidrug resistant KB-V1 cells. Potency, µM (series often up to 46.1 µM), usual class: cytotoxic. 400,000 tested, 3.4% active. AID 1347076. KB-V1 MDR cells viability, CellTiter-Glo, 72 h; also: % is scaled to controls: 0 for no effect and ±100 for the full control effect; nearly all actives have a fitted effect of over 60% in size
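Cytotoxicity toward P-gp-expressing KB-V1 cells was determined as loss of CellTiter-Glo luminescence after 72 h at 37 degrees C. Compounds were tested in quantitative HTS format across a concentration range, with curves fitted to normalized data.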
ATXN viability: reduces viability in counter-screen for ATXN expression inhibitors. S2 cells (HEK-293 line with an ATXN2-luciferase reporter) viability, CellTiter-Fluor protease fluorescence, 24 h. Potency, µM (series often up to 56.7 µM), hits mostly cytotoxic. 400,000 tested, 0.49% active; also: nearly all actives have a fitted effect of over 40% in size
KB-3-1 tox: KB-3-1 parental cell cytotoxicity. Potency, µM (doses to about 46.1 µM), hits mostly cytotoxic. 400,000 tested, 1.4% active. KB-3-1 viability, CellTiter-Glo ATP luminescence, 72 h. AID 1347075; also: % is scaled to controls: 0 for no effect and ±100 for the full control effect; nearly all actives have a fitted effect of over 60% in size
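Cells are dispensed, compounds pinned in, plates held at 37 °C for 72 h, then CellTiter-Glo is added and luminescence read after 10 minutes. Cell line: parental KB-3-1 in phenol-red-free DMEM, 10% FBS.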
HT1080 IDH1KD tx: kills HT-1080 cells with IDH1 knockdown | HT-1080 IDH1 knockdown viability, ATP luminescence, 48 h | Potency, µM (highest dose often 46.1 µM), without a hit: top-dose activity, negative = toxicity, most hits filed as cytotoxic | 360,000 tested, 2% active | AID 686971;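 also: 0% = DMSO wells and -100% = cell-free medium wells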
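Cytotoxicity counter-line: IDH1KD HT-1080, 48 h, CellTiter-Glo. Curves classed by r2, magnitude and activity.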
An asterisk follows results filed as active; i = inactive; ? = inconclusive; / = no result given; [ ] = dose if it differs, or a comment. Calls follow the shape of the dose curve; as a rule, active = well fitted curve in the direction sought with a large enough effect; inconclusive = small, poorly fitted or top-dose-only effect, or another doubt; inactive = no such curve, though single readings can be large; an effect the other way counts as inactive or inconclusive. Potency is read from the fitted curve at half-maximal effect.

SMILES | ATXN2 expr inh | HT1080NT lethal | KB-V1 MDR tox | ATXN viability | KB-3-1 tox | HT1080 IDH1KD tx
O=C(CS(=O)(=O)c1cccc2nsnc12)N1CCN(c2ccc(F)cc2)CC1 | -3% | / | ? | i | i | /
CCn1cc(C(=O)NCc2ccc(C)cc2)c(=O)c2cc(S(=O)(=O)N3CCC(C)CC3)ccc21 | 0% | / | i | i | i | /
Cc1ccccc1C(=O)NNc1ccc(-c2csnn2)cc1 | -33% | ? | i | i | i | 8.2µM*
O=C(NCc1ccccc1C(F)(F)F)c1cccc2c1C(=O)c1ccc(N3CCOCC3)cc1S2(=O)=O | -34% | 0% | i | i | i | -4%
COc1ccc(-c2cc(NC=O)c3ncc(-c4ccc(OC)c(OC)c4)n3c2)cc1OC | -13% | ? | ? | i | ? | ?
Cc1cccc(NC(=O)CSCC(=O)Nc2ccccc2N2CCCC2)c1 | -29% | -2% | ? | ? | i | -11%
C=CCn1c(=N)n(CC(=O)c2ccc(Cl)cc2)c2ccccc21 | -8% | -18% | i | i | i | -28%
COC(=O)NC(NC(=S)Nc1cccc(C)c1)C(Cl)(Cl)Cl (centres undefined) | -16% | -27% | i | ? | i | -8%
O=C(c1ccc(OC2CCN(Cc3ccccc3C(F)(F)F)CC2)cc1)N1CCCCC1 | -30% | -15% | 16µM* | i | ? | ?
Cc1ccc2nc(Cl)c3cc(C(=O)N4CCCC(C)C4)sc3c2c1 (centres undefined) | / | / | i | / | i | /
Cc1ccc(NC(=O)CCCc2nnc3n(C)c(=O)c4sccc4n23)cc1F | -18% | / | i | i | i | /
Cc1nc(NCCN2CCOCC2)c2nnn(Cc3c(F)cccc3Cl)c2n1 | -11% | 3% | 18µM* | i | i | -2%
CC(C)c1nc2ccccc2n1CC(O)COC1CCCCC1 (centres undefined) | 1% | 1% | ? | i | i | 0%
COC(=O)c1ccccc1COc1cccn2c(N(C)Cc3cccs3)c(C)nc12 | 18µM* | ? | 18µM* | i | ? | ?
COc1ccc2oc(=O)c(C(=O)NCCc3c(C)[nH]c4c(C)cccc34)cc2c1 | 1% | / | ? | i | i | /
COc1cc(OC)cc(C2=Cc3ccccc3C(CC(C)=O)N2c2ccc(-c3cncnc3)cc2)c1 (centres undefined) | 4% | 19% | ? | i | 23µM* | 3%
Cc1[nH]n(-c2ccccc2)c(=O)c1N=Nc1ccccc1O | ? | 15µM* | i | i | 9.2µM* | 9.2µM*
O=C(NCc1ccccc1)C1=C[C@@H](c2csc3ccccc23)C[C@@H](OCc2ccc(CO)cc2)O1 | ? | -16% | 21µM* | ? | 21µM* | -28%
COc1cc(OC)c(OC)cc1/C=C/C(=O)c1ccc(NS(=O)(=O)c2ccc(C)cc2)cc1 | -30% | -21% | 15µM* | i | i | -20%
Cc1sc(NC(=O)/C=C/c2ccc3c(c2)OCO3)nc1-c1ccccc1 | ? | -10% | 2.9µM* | ? | 1.3µM* | ?
Cc1cc(SCc2sc(-c3ccc(C(F)(F)F)cc3)nc2C)ccc1OCC(=O)O | 27% | / | / | / | / | /
CN(C)c1ccc(CNC(=O)C2(C)Cc3c(-c4ccccc4)ccnc3O2)cc1 (centres undefined) | -21% | ? | ? | ? | ? | ?
O=C(c1ccc2c(=O)n(C3CCCC3)c(=S)[nH]c2c1)N1CCCCCC1 | -26% | -10% | 7.3µM* | i | ? | 0%
CC(=O)N1CCC(C(=O)N2c3ccccc3N=C(c3ccc4c(c3)OCO4)C2C(=O)NCc2ccccc2)CC1 (centres undefined) | / | 1% | i | / | i | 10%
O=C(Nc1ccc(F)c(Cl)c1)C1CCCN(c2ncnc3onc(-c4ccc(F)cc4)c23)C1 (centres undefined) | -37% | / | i | ? | i | /
SMILES | ATXN2 expr inh | HT1080NT lethal | KB-V1 MDR tox | ATXN viability | KB-3-1 tox | HT1080 IDH1KD tx
CCCCOCC(O)Cn1c(C)nc2ccccc21 (centres undefined) | 1% | 13% | ? | i | i | -4%
Clc1cccc(-c2nc(NCCN3CCOCC3)c3ccccc3n2)c1 | -24% | ? | 21µM* | i | i | ?
CCn1c2ccccc2c2cc(NC(=O)c3ccc([N+](=O)[O-])cc3)ccc21 | -2% | -11% | i | i | ? | -17%
Cc1nn(-c2ccccc2)c2c1C(c1ccc(O)c(O)c1)N1C(=N2)C(Nc2ccccc2)=Nc2ccccc21 (centres undefined) | 5% | 3% | i | ? | i | 1%
Cc1noc(NC(=O)c2ccc(Cl)cc2)c1Cl | -4% | 5% | i | i | i | ?
CCOc1ccc(-c2cc(C(=O)N/N=C/c3cccnc3)c3ccccc3n2)cc1 | 40% | ? | ? | ? | 8.2µM* | ?
CC(C)(C)c1ccc(C(=O)C[n+]2cccc(Br)c2)cc1 | / | / | i | / | i | /
Cc1cccc(OC2(c3ccccc3)OC(=O)c3ccccc32)c1C (centres undefined) | -12% | -4% | 15µM* | i | i | -23%
O=C(Nc1nnc(-c2ccncc2)s1)Nc1cccc2ccccc12 | / | / | i | / | i | /
Cc1cc(N2CCN(C(=O)c3ccco3)CC2)n2nc(C)c(-c3ccccc3)c2n1 | -22% | -7% | 3.7µM* | i | ? | 1%
O=c1oc2ccccc2c(Nc2cc3ccccc3cc2O)c1[N+](=O)[O-] | -27% | ? | ? | ? | 15µM* | ?
O=C(Nc1cccc2ccccc12)c1cnn2c1NC(=C1CC1)C=C2C(F)F | / | / | i | / | i | /
O=C(N/N=C/c1cccc(Oc2ccccc2)c1)c1cccc(O)c1 | 8% | ? | i | i | ? | 21µM*
N#CCCn1cc(C(=O)Nc2ccc([N+](=O)[O-])cc2)c(-c2cc3ccccc3o2)n1 | / | ? | i | 25µM* | i | -17%
O=c1cc(CSc2nnc(Nc3ccccc3F)s2)nc2sccn12 | ? | ? | 16µM* | ? | ? | 18µM*
CCOC(=O)N(C)c1c(CC)nc2c(OCCOc3ccccc3)cccn12 | -2% | 11% | ? | i | i | 21%
O=C(COc1ccc(S(=O)(=O)NC2CCCCC2)cc1Cl)N1CCN(c2ccccc2)CC1 | -35% | -13% | 5.8µM* | ? | i | ?
COc1c(C)cc(S(=O)(=O)Nc2cccc(-c3ccc(N4CCOCC4)nn3)c2)c(C)c1C | ? | / | i | ? | 21µM* | /
CCN(CC)CC(=O)Nc1ccc2c(c1)N(C(=O)CN(CC)CC)c1ccccc1CC2 | -15% | ? | ? | ? | i | ?
C=CCN1C(=O)c2ccc(C(=O)NCCOc3ccccc3F)cc2C1=O | 15% | -1% | i | i | i | 1%
